Eya2 inh: qHTS Assay for Inhibitors of the Phosphatase Activity of Eya2; Protein phosphatase EYA2 (Homo sapiens), O00167; recombinant Eya2, OMFP fluorescence dephosphorylation (OMFP is methylfluorescein phosphate); Potency, µM (series often up to 76.9 µM), for the others: at the top dose activity, negative = inhibition, most hits filed as inhibitors; AID 488837, 2010; actives 0.006% (n = 330,000); note: % is set by controls: 0 for no effect and ±100 for the full control effect
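Eya2 protein (added as 0.2 uM solution) was preincubated with compound for 10 min at ambient temperature in 50 mM HEPES pH 7.5, 50 mM NaCl, 5 uM MgCl2, 0.05% BSA, 1 mM DTT. OMFP (added at 50 uM) then reacted 10 min; fluorescence read at 485/525 nm.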
a7 integrin act: qHTS for Activators of Integrin-Mediated Alleviation for Muscular Dystrophy; Potency, µM (highest dose often 38.3 µM), inactives show at the top dose activation, usual class: activators; alpha7betagal myoblasts, beta-gal FDG fluorescence, 48 h; AID 624291, 2012; actives 0.064% (n = 350,000);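 note: 100% = response of the positive control SU9516; nearly all actives have a fitted effect of over 60% in size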
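Alpha7betagal+/- myoblasts (passage 13) were plated 16-24 hr, then exposed to compounds (1:260 dilution of DMSO stock) for 48 hours at 37C. After MPER lysis, β-galactosidase reporter activity was read as FDG fluorescence (ex 480/em 540) after 30 minutes.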
Mm-Cpn inhibitor: Inhibitors of TCP-1 ring complex (TRiC) of Methanococcus maripaludis (MmCpn): qHTS | Chaperonin Mm-Cpn (Methanococcus maripaludis) | purified Mm-Cpn ATPase, ADP Transcreener TR-FRET | Potency, µM (series often up to 76.9 µM), for the others: at the top dose activity, negative = inhibition, most hits filed as inhibitors | actives 0.031% (n = 330,000) | AID 504842, 2011; note: % is set by controls: 0 for no effect and ±100 for the full control effect; nearly all actives have a fitted effect of over 80% in size
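Purified archaeal chaperonin (25 nM final) was preincubated with compound for 10 min at 37°C, then ATP (10 uM final) was added for 30 min at 37°C in Tris pH 7.4/KCl/MgCl2/DTT buffer. ADP was quantified by HTRF Transcreener TR-FRET.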
p53 reactivator: qHTS assay for re-activators of p53 using a Luc reporter. H1299 p53-A138V BP100-luciferase reporter, luminescence, 24 h. Potency, µM (top dose mostly 92.2 µM), without a hit: at the highest dose activity change, positive = activation, hits mostly activators. actives 0.063% (n = 320,000); note: % of control where 0% means no effect; nearly all actives have a fitted effect of over 45% in size
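H1299 (p53-null), stable ts p53-A138V + BP100-Luc; 1000 cells/well, Opti-MEM/10% FBS; cpd 4 pt, 1:5; 24 h, 37 deg C, 5% CO2; detection reagent 10 min RT; luminescence.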
USP2a block: qHTS Assay for Inhibitors of Ubiquitin-specific Protease USP2a Using CHOP2 as the Reporter; Ubiquitin carboxyl-terminal hydrolase 2 (Homo sapiens), O75604; USP2 core, Ub-CHOP2 coupled fluorogenic reporter, 485/531; Potency, µM (highest dose often 38.3 µM), for inactives: top-dose activity change, negative = inhibition, actives largely listed as inhibitors; actives 0.01% (n = 330,000);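 note: plate controls were DMSO wells for no effect and full inhibition by NEM control for full effect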
Target sequence (O75604 whole entry, looked up): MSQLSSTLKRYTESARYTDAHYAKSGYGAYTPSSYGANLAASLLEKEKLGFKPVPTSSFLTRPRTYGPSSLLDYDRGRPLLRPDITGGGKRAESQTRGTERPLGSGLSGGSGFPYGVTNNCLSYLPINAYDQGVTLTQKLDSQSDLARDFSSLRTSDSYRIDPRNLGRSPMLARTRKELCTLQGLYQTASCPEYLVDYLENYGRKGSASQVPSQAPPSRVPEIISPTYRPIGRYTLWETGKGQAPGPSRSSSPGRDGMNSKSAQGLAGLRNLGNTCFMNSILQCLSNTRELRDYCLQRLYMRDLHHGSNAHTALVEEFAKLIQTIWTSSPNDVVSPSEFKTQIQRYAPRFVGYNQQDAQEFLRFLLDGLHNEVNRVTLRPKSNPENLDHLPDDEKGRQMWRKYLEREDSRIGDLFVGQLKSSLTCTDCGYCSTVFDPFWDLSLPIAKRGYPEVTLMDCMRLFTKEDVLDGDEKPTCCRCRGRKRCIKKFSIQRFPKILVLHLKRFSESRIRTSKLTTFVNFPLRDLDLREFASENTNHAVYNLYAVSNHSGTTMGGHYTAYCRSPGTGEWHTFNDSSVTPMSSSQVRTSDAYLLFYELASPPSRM
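Deubiquitinase activity read as fluorescence (485/531 nm) after Ub-CHOP2 cleavage activates the enterokinase reporter on its substrate; USP2 core 10nM, Ub-CHOP2 and substrate 25nM each, 30min compound preincubation then 60min RT; data normalized to NEM, curves fitted.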
ClpP mod: qHTS Assay for Activators of ClpP; ATP-dependent Clp protease proteolytic subunit (Bacillus subtilis (strain 168)), P80244; purified B. subtilis ClpP, FRET peptide cleavage, 20 min; Potency, µM (doses to about 57.5 µM), without a hit: at the top dose activity change, negative = active; actives 1.9% (n = 340,000); active = well fitted falling curve with a large enough effect; inconclusive = small, poorly fitted or top-dose-only effect; inactive = no such curve, though single readings can be large or run the other way; note: the source files actives as falling curves though it sought activators and does not explain the sign; nearly all actives have a fitted effect of over 65% in size
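Purified B. subtilis ClpP, 10 microg/mL final in Tris/HCl pH8 with KCl, BSA, glycerol and Tween-20, cleaved an Abz/nitrotyrosine-quenched decapeptide. Fluorescence (ex 320, em 430) was read at 0 and 20 min at room temperature. Delta was normalized to 5.8 microM ADEP and DMSO/no-enzyme controls.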
ClpP validation: qHTS Assay for Activators of ClpP: Hit Validation of Inhibitors. actives 40% (n = 470). AID 743245, 2014. shares compounds with ClpP mod. Potency, µM (highest dose often 57.5 µM), for the others: at the highest dose activity change, negative = inhibition, hits mostly inhibitors. purified B. subtilis ClpP, FRET-FV substrate cleavage, 20 min; note: % is set by controls: 0 for no effect and ±100 for the full control effect; nearly all actives have a fitted effect of over 70% in size
Starred values were filed as active, the others as inactive; [ ] = another dose, or the depositor's remark. This is one part of a sample in which hits are shown more often than they occur. Unless noted, calls come from the whole dose curve; as a rule, active = well fitted curve in the direction sought with a large enough effect; inconclusive = small, poorly fitted or top-dose-only effect, or another doubt; inactive = no such curve, though single readings can be large; an effect the other way counts as inactive or inconclusive. Potency is the fitted concentration of half-maximal effect.

What do the screens show for `Cc1ccc(Nc2c(-c3ccc(Br)o3)nc3ccccn23)cc1`?
ClpP mod: 8.9µM*; ClpP validation: inconclusive

How did O=C(Nc1ccc2c(c1)Cc1ccccc1-2)c1ccncc1 do in these assays?
Eya2 inh: 0%; a7 integrin act: -19%; Mm-Cpn inhibitor: -1%; p53 reactivator: 27%; USP2a block: 0%; ClpP mod: 10µM*; ClpP validation: -6%

How did Cc1cc(C)n2nc(NCc3ccccc3)nc2n1 do in these assays?
a7 integrin act: -13%; ClpP mod: 10µM*; ClpP validation: 24µM*

What do the screens show for `c1ccc(-c2noc(-c3cccnc3)n2)cc1`?
a7 integrin act: 0%; ClpP mod: -2%

How did O=[N+]([O-])c1ccc2c(c1)C=C/C2=C\c1ccc(C=S)cc1 do in these assays?
ClpP mod: 1%

How did Cc1cc(=O)oc2cc(OCC(=O)OCC(=O)Nc3ccccc3C(C)C)ccc12 do in these assays?
Eya2 inh: -1%; a7 integrin act: 16%; Mm-Cpn inhibitor: -4%; p53 reactivator: 9%; USP2a block: 3%; ClpP mod: 79%; ClpP validation: inconclusive

How did NS(=O)(=O)c1ccc(N/N=C/c2cn(-c3ccccc3)nc2-c2cccs2)c([N+](=O)[O-])c1 do in these assays?
Eya2 inh: -5%; a7 integrin act: -71%; Mm-Cpn inhibitor: 1%; p53 reactivator: -9%; USP2a block: -1%

What do the screens show for `CC(C)OC(=O)c1cc2c(ccn2C)n1CC(=O)N(Cc1ccccc1)c1ccc(F)cc1`?
Eya2 inh: -28%; a7 integrin act: 0%; Mm-Cpn inhibitor: -5%; p53 reactivator: 7%; USP2a block: -11%; ClpP mod: 32µM*

How did Cc1ccc(NC(=O)CN2C(=O)CC(c3ccc(C)c(C)c3)=Nc3ccccc32)cc1 do in these assays?
ClpP mod: -1%

What do the screens show for `O=S(=O)(Cc1ccc(Cl)cc1)c1ccccc1-c1nnc(-c2ccc(Cl)cc2)o1`?
Eya2 inh: -10%; a7 integrin act: -10%; Mm-Cpn inhibitor: 0%; p53 reactivator: -3%; USP2a block: 1%; ClpP mod: 64%; ClpP validation: 27µM*

What do the screens show for `Fc1cccc(-c2ncc(-c3ccccc3)o2)c1`?
a7 integrin act: 20%; ClpP mod: 1%

How did CCc1ccc(CNC(=O)Cn2nc(-c3ccccc3)ccc2=O)cc1 do in these assays?
Eya2 inh: -13%; a7 integrin act: 12%; Mm-Cpn inhibitor: -1%; p53 reactivator: 2%; USP2a block: 4%; ClpP mod: 4µM*; ClpP validation: -2%

What do the screens show for `COc1ccc(-c2cc(=O)oc3cc(OC(C)C(=O)O)ccc23)cc1` (centres undefined)?
Eya2 inh: 5%; a7 integrin act: 17%; Mm-Cpn inhibitor: 1%[15.4 µM]; p53 reactivator: -7%; USP2a block: -5%; ClpP mod: inconclusive

How did O=C(Cc1ccc(OCc2ccccc2)cc1)NO do in these assays?
ClpP mod: 1%

What do the screens show for `COc1ccc2nc3n(c(=O)c2c1)-c1cc2ccccc2cc1C(=O)NC3Cc1ccccc1` (centres undefined)?
a7 integrin act: -28%; ClpP mod: 5.6µM*; ClpP validation: inconclusive

How did Cc1ccc(S(=O)(=O)N(C)C)cc1NC(=O)COC(=O)COc1ccc2c(C)cc(=O)oc2c1 do in these assays?
Eya2 inh: 3%; a7 integrin act: -4%; Mm-Cpn inhibitor: -2%; p53 reactivator: -2%; USP2a block: -1%; ClpP mod: 88%; ClpP validation: -24%

How did CCCc1c2ccccc2nc2ccccc12 do in these assays?
Eya2 inh: -7%; a7 integrin act: 19%; Mm-Cpn inhibitor: -3%; p53 reactivator: -5%; USP2a block: 0%; ClpP mod: 7.1µM*; ClpP validation: 19µM*

Results for CCOc1cc(C2Nc3ccccc3C(=O)N2Cc2ccco2)ccc1O (centres undefined) ?
ClpP mod: 4%

What do the screens show for `CCCNC(=O)c1ccc(C2SCC(=O)N2Cc2ccccc2)cc1` (centres undefined)?
Eya2 inh: 5%; a7 integrin act: -11%; Mm-Cpn inhibitor: -1%; p53 reactivator: -8%; USP2a block: -1%; ClpP mod: 2.5µM*; ClpP validation: -1%

Results for CC1=C(c2ccc(C)cc2)S(=O)(=O)N(Cc2ccc(C(=O)NCc3ccccc3)cc2)C1=O ?
ClpP mod: 5µM*; ClpP validation: -2%

How did Cc1cc(C)cc(C(=O)N(Cc2ccco2)c2c(N)n(Cc3ccccc3)c(=O)[nH]c2=O)c1 do in these assays?
Eya2 inh: 15%; a7 integrin act: 27%; Mm-Cpn inhibitor: -3%; p53 reactivator: -3%; USP2a block: 0%; ClpP mod: 10µM*; ClpP validation: -1%

How did CC1CCN(S(=O)(=O)c2ccc3c(c2)C(=NO)c2cc(S(=O)(=O)N4CCC(C)CC4)ccc2-3)CC1 do in these assays?
Eya2 inh: -8%; a7 integrin act: -24%; Mm-Cpn inhibitor: -5%; p53 reactivator: -6%; USP2a block: 0%; ClpP mod: -28%

How did Cc1ccc(OCc2cc(=O)n3c4c(sc3n2)CCCC4)cc1C do in these assays?
ClpP mod: -16%

Compound activity from PubChem BioAssay.
